Results filed as inconclusive are left out. Activity calls are given as the source filed them. Calls follow the shape of the dose curve; as a rule, active = well fitted curve in the direction sought with a large enough effect; inconclusive = small, poorly fitted or top-dose-only effect, or another doubt; inactive = no such curve, though single readings can be large; an effect the other way counts as inactive or inconclusive.
How the values were obtained:
[1] = MultiTox-Fluor Cytotoxicity Assay - LYMP1-003 - Live Cells (AID 962); details: LYMP1-003 lymphoblastoid cells, MultiTox-Fluor live-cell protease fluorescence; series mostly up to 92.2 µM;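 also: cells exposed to compound for 16 hours at 37 °C; cytotoxic hits lower the live-cell protease signal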
Summary of the method: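 Human lymphoblastoid line LYMP1-003 in complete culture medium, treated 16 hr with titrated compounds. Viable cells quantified via cell-permeant GF-AFC substrate fluorescence; AC50 derived by Hill fitting.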

[2] = Cell Viability - LYMP1-003 - Assay at 24 hr (AID 963); details: LYMP1-003 lymphoblastoid cell viability; series mostly up to 92.2 µM; also: potency is read from the fitted curve at half-maximal effect
Summary of the method: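 The lymphoblastoid line was treated with titrated compounds for 24 hours, and viable cell number estimated from luciferase-based ATP luminescence.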

[3] = Cell Viability - LYMP1-003 - Assay at 40 hr (AID 964); details: LYMP1-003 lymphoblastoid viability; series mostly up to 92.2 µM; also: nearly all actives have a fitted effect of over 60% in size; also: potency is read from the fitted curve at half-maximal effect
Summary of the method: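 Acute toxicity is scored as a concentration-dependent loss of intracellular ATP in LYMP1-003 cells (2500/well, complete medium) after 40 hr at 37 C, measured by CellTiter-Glo luminescence; AC50 values derive from standard Hill modelling.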

[4] = Cell Viability - LYMP2-003 (AID 965); details: LYMP2-003 lymphoblastoid cell viability; series mostly up to 92.2 µM;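 also: cells exposed to compounds for 24 h before reading; nearly all actives have a fitted effect of over 50% in size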
Summary of the method: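 Seed 2500 lymphoblastoid cells/well; incubate 5 hr, 37 C; add compounds; incubate 24 hr, 37 C; add CellTiter-Glo, 30 min RT; read luminescence. AC50 from Hill fit.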

[5] = Cell Viability - LYMP2-004 (AID 966); details: LYMP2-004 lymphoblastoid cell viability, qHTS; series mostly up to 92.2 µM; also: nearly all actives have a fitted effect of over 65% in size
Summary of the method: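 Viable-cell number estimated from ATP luminescence (CellTiter-Glo) in 2500 human lymphoblastoid cells/well after 24 hr at 37 C with compound. AC50 fitted to the standard Hill equation.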

[6] = Cell Viability - LYMP2-005 (AID 967); details: LYMP2-005 lymphoblastoid cell viability; series mostly up to 92.2 µM;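 also: cells exposed to compound for 24 h at 37 °C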
Summary of the method: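 Acute cytotoxicity is scored as a concentration-dependent drop in intracellular ATP in human lymphoblastoid LYMP2-005 cells after 24 h compound treatment. ATP is quantified by luciferase luminescence, and AC50 is derived by Hill-equation modelling.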

[7] = Cell Viability - LYMP2-009 (AID 968); details: LYMP2-009 lymphoblastoid cell viability; series mostly up to 92.2 µM;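 also: cells exposed to compound for 24 h at 37 °C; nearly all actives have a fitted effect of over 55% in size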; also: potency is read from the fitted curve at half-maximal effect
[8] = Cell Viability - LYMP2-011 (AID 969); details: LYMP2-011 lymphoblastoid cells viability; series mostly up to 92.2 µM; also: nearly all actives have a fitted effect of over 60% in size; also: potency is read from the fitted curve at half-maximal effect
Summary of the method: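 Cells seeded at 2500 per well rest 5 hr before compound addition, then incubate 24 hr at 37 C. CellTiter-Glo reagent is added for 30 min at room temperature before luminescence detection.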

[9] = Cell Viability - LYMP2-013 (AID 970); details: LYMP2-013 lymphoblastoid cells viability; series mostly up to 92.2 µM;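 also: cells exposed to compound for 24 h at 37 °C; nearly all actives have a fitted effect of over 55% in size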; also: potency is read from the fitted curve at half-maximal effect
Summary of the method: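 In complete culture medium, human lymphoblastoid cells were dosed for 24 hr at 37 C, with tetraoctylammonium bromide (6.4pM to 92 uM) as positive control. Viability reflects luciferase-based ATP signal; AC50 derived from concentration-response curves.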

[10] = Cell Viability - LYMP2-015 (AID 971); details: LYMP2-015 lymphoblastoid cell viability; series mostly up to 92.2 µM; also: nearly all actives have a fitted effect of over 55% in size
Summary of the method: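 AC50 values reflect Hill-model fits of ATP-based luminescence (CellTiter-Glo) from a human lymphoblastoid line, 2500 cells/well, treated 24 hr at 37 C.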

Measured: Potency

C[C@]12C[C@H](O)[C@H]3[C@@H](CCC4=CC(=O)CC[C@@]43C)[C@@H]1CC[C@@H]2C(=O)CO
inactive: all assays above

Cc1c(O)cccc1C(=O)N[C@@H](CSc1ccccc1)[C@H](O)CN1C[C@H]2CCCC[C@H]2C[C@H]1C(=O)NC(C)(C)C
active: [2] 39.8 µM | [3] 39.8 µM | [7] 50.1 µM | [8] 50.1 µM | [9] 50.1 µM

COc1ccccc1O
inactive: all assays above

Oc1cccc(O)c1
not listed: [5]
inactive: all other assays above

O=C1c2c(O)cccc2Cc2cccc(O)c21
not listed: [6]
inactive: all other assays above

NCCNCCNCCNCCN
inactive: all assays above

NC(=O)c1ncn([C@@H]2O[C@H](CO)[C@@H](O)[C@H]2O)n1
not listed: [3]
inactive: all other assays above

O=C1O[C@H]([C@@H](O)CO)C(O)=C1O
inactive: all assays above

CC12CCC(CC1)C(C)(C)O2
not listed: [5]
inactive: all other assays above

NC(=O)N/N=C/c1ccc([N+](=O)[O-])o1
inactive: [1] | [5] | [6] | [9]

CN(C)CCC=C1c2ccccc2CCc2ccccc21
inactive: [1] | [2] | [4]

CCCCOC(=O)c1ccc(O)cc1
inactive: all assays above

[Cl][In]([Cl])[Cl]
inactive: all assays above

CC1(C)[C@@H]2CC[C@@]1(C)C(=O)C2
not listed: [6]
inactive: all other assays above

Cc1cc(CC(=O)O)n(C)c1C(=O)c1ccc(Cl)cc1
inactive: all assays above

Cc1cc2nc3c(=O)[nH]c(=O)nc-3n(C[C@H](O)[C@H](O)[C@H](O)CO)c2cc1C
inactive: all assays above

Nc1ccc(S(=O)(=O)Nc2nccs2)cc1
inactive: all assays above

NCCNCCNCCN
inactive: all assays above

CCCCCCCCCCCCOS(=O)(=O)O
inactive: all assays above
